# Assay results taken from PubChem BioAssay (NCATS).
# Results filed as inconclusive are left out. Where a call stands in place of a potency, no number is given. Active and inactive are the calls of the source. Calls follow the shape of the dose curve; as a rule, active = well fitted inhibition curve with a large enough effect; inconclusive = small, poorly fitted or top-dose-only effect; inactive = flat fitted curve, though single readings scatter. Numbered stars: 1 amine (or outer) side, 2 acyl side, 3 side chain; on linkers, the order of the positions; unused ones are H or OH. Bridge positions count the residues as written; N and C are the ends. Square brackets hold non-standard residues; d marks the D form. Peptide text beside a SMILES is read from it. I, II: the chains in the order shown. Actinocin(9to1) = Cc1c2oc3c(C)ccc(C(=O)[*:1])c3nc-2c(C(=O)[*:2])c(N)c1=O; NMeV = CN[C@H](C(=O)O)C(C)C; Sar = CNCC(=O)O
# Tests used:
# [1] = biological target: Glutathione peroxidase 1 (Homo sapiens) (UniProt P07203); test: Primary qHTS Assay for Inhibitors of Recombinant Selenoprotein Glutathione Peroxidase 1 (GPX1) (AID 1845191); conditions: recombinant GPX1, GR-coupled NADPH fluorescence, 15 min; series mostly up to 48.8 µM
# Chain of Glutathione peroxidase 1 (Homo sapiens) (P07203 whole entry, looked up): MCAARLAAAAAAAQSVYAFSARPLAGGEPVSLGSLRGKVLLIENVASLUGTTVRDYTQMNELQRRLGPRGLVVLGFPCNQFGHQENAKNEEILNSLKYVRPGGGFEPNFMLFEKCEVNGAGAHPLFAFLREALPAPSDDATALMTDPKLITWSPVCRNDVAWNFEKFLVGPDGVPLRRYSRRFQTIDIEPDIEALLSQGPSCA
# Method in brief: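 GR-coupled assay: compounds preincubated 30 min at room temperature with GPX1, then reaction started with CHP; final 10 nM GPX1, 1 mM GSH, 0.5 mM CHP, 0.5 mM NADPH, 100 nM GR, 0.01% BSA, pH 7.5 Tris buffer. NADPH fluorescence (340/450 nm) read at 0 and 15 min.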
# [2] = biological target: Phospholipid hydroperoxide glutathione peroxidase GPX4 (Homo sapiens) (UniProt P36969); test: Primary qHTS Assay for Inhibitors of Recombinant Selenoprotein Glutathione Peroxidase 4 (GPX4) (AID 1845192); conditions: recombinant GPX4, GR-coupled NADPH fluorescence, 15 min; series mostly up to 50 µM
# Chain of Phospholipid hydroperoxide glutathione peroxidase GPX4 (Homo sapiens) (P36969 whole entry, looked up): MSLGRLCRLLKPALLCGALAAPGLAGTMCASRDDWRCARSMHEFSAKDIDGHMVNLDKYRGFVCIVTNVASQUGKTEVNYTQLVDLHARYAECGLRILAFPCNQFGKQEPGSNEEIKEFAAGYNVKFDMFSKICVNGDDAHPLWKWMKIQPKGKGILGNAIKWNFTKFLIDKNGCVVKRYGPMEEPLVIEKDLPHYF
# Method in brief: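 GR-coupled assay: recombinant GPX4 preincubated 30 min with compound at room temperature; final 200 nM GPX4, 1 mM GSH, 0.5 mM cumene hydroperoxide, 0.5 mM NADPH, 100 nM GR, 0.01% BSA, pH 7.5 Tris. NADPH fluorescence (340/450 nm) read at 0 and 15 min.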
# Also: nearly all actives have a fitted effect of over 65% in size.
# Potency is read from the fitted curve at half-maximal effect.
SMILES,Potency [1],Potency [2]
Cc1c(N(C)CS(=O)(=O)O)c(=O)n(-c2ccccc2)n1C,3210 nM (active),2000 nM (active)
CN(C)CCOc1ccccc1Cc1ccccc1,inactive,inactive
Oc1c(I)cc(Cl)c2cccnc12,inactive,inactive
"Cc1c2oc3c(C)ccc(C(=O)N[C@@H]4C(=O)N[C@H](C(C)C)C(=O)N5CCC[C@H]5C(=O)N(C)CC(=O)N(C)[C@@H](C(C)C)C(=O)O[C@@H]4C)c3nc-2c(C(=O)N[C@@H]2C(=O)N[C@H](C(C)C)C(=O)N3CCC[C@H]3C(=O)N(C)CC(=O)N(C)[C@@H](C(C)C)C(=O)O[C@@H]2C)c(N)c1=O (I: T[dV]P[Sar][NMeV] / II: T[dV]P[Sar][NMeV]; ester I:1-I:C, II:1-II:C; linker I:N-II:N via Actinocin(9to1))",inactive,inactive
C[C@H]1C[C@H]2[C@@H]3CCC4=CC(=O)C=C[C@]4(C)[C@@]3(Cl)[C@@H](O)C[C@]2(C)[C@@]1(O)C(=O)CO,inactive,inactive
CN1CCN(C(c2ccccc2)c2ccccc2)CC1,inactive,inactive
CCCCS(=O)(=O)N[C@@H](Cc1ccc(OCCCCC2CCNCC2)cc1)C(=O)O,inactive,inactive
C=C1C[C@H]2[C@@H]3C=C(C)C4=CC(=O)CC[C@]4(C)[C@H]3CC[C@]2(C)[C@@]1(OC(C)=O)C(C)=O,inactive,inactive
O=C1OCCN1/N=C/c1ccc([N+](=O)[O-])o1,inactive,inactive
OC(CCN1CCCCC1)(c1ccccc1)c1ccccc1,inactive,inactive
